Binding signal data for 14 sequences are collected here from PMC4081100, “A DNA-binding-site landscape and regulatory network analysis for NAC transcription factors in Arabidopsis thaliana”.

Common to all, as to test: universal protein binding microarray (PBM); transcription factors of Arabidopsis thaliana; high values mean tight binding
What all share (conditions): protein: recombinant; tags: GST; chain copies: 2; dsDNA, one strand shown

Experiment [1] has as its target T1, GST-ANAC092(1-176) (Arabidopsis thaliana, UniProt Q9FKA0 1-176).
T1 sequence: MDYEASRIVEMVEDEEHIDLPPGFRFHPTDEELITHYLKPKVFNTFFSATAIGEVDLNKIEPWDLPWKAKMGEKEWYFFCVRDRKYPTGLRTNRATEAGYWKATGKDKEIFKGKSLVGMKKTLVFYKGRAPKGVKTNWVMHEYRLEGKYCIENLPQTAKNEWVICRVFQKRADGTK
In a few lines:
(§1)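 GST-tagged NAC-domain, full-length or DNA-binding-domain proteins were induced in cells, with zinc acetate added for zinc-finger proteins. They were purified on glutathione–Sepharose 4B and quantified by A280 or anti-GST western blot. Each was applied at 200 to 500 nM final, in duplicate, to custom all-10-mer Agilent 4 × 180K arrays made double-stranded by primer extension, with gapped and ungapped 8-mers scored. Binding is the normalised enrichment score (E-score).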

The target of experiment [2] is GST-NTL6(1-168) (Arabidopsis thaliana, UniProt Q9SCK6 1-168). In short, it runs like this:
as §1

The target in experiment [3] is T2, GST-ANAC019 NAC domain (Arabidopsis thaliana, UniProt Q9C932 14-162).
T2 sequence: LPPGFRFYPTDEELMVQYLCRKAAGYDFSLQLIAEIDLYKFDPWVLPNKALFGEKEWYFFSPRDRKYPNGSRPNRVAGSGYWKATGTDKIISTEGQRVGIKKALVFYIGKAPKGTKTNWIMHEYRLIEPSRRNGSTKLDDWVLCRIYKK
In short, it runs like this: as §1

Experiment [4] concerns the target T3, GST-ANAC055(1-171) (Arabidopsis thaliana, UniProt Q9LDY8 1-171).
T3 sequence: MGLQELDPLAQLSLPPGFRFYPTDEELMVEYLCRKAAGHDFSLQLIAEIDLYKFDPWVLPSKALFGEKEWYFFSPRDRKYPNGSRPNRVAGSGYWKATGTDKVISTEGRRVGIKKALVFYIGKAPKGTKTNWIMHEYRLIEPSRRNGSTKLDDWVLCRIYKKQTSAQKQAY
In a few lines: as §1

Experiment [5] addresses T4, GST-ATAF1 NAC domain (Arabidopsis thaliana, UniProt Q39013 7-158).
T4 sequence: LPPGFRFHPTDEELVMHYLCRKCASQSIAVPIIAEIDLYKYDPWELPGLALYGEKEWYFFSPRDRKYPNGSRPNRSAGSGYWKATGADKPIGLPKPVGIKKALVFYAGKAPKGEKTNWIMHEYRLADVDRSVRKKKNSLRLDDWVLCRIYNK
In short, it runs like this: as §1

In experiment [6] the target is T5, GST-ANAC092(1-285) full length (Arabidopsis thaliana, UniProt Q9FKA0 1-285).
T5 sequence: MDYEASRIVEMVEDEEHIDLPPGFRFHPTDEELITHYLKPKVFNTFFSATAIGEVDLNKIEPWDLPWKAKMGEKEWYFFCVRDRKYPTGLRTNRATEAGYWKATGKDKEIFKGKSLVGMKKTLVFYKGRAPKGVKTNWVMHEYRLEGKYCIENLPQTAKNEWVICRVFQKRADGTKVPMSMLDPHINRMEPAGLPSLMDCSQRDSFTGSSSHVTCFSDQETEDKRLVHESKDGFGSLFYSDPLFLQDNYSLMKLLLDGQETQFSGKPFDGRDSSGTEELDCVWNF
In short, it runs like this: as §1

Experiment [7] has as its target T6, GST-NAP(1-166) (Arabidopsis thaliana, UniProt O49255 1-166).
T6 sequence: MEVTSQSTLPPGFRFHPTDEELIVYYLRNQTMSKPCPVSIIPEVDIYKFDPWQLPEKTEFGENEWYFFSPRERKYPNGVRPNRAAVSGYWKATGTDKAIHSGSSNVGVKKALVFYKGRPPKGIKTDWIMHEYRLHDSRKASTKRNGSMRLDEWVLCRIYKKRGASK
In a few lines: as §1

Experiment [8] addresses T7, GST-NST2(1-184) (Arabidopsis thaliana, UniProt Q9M274 1-184).
T7 sequence: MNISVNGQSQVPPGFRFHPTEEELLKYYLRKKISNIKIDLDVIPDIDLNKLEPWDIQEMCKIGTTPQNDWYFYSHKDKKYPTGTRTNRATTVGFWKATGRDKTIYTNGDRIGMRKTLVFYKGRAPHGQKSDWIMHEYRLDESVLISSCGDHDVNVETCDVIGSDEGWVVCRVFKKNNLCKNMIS
In a few lines:
as §1

For experiment [9], the target named is T8, GST-NTL8 NAC domain (Arabidopsis thaliana, UniProt Q9XIN7 14-156).
T8 sequence: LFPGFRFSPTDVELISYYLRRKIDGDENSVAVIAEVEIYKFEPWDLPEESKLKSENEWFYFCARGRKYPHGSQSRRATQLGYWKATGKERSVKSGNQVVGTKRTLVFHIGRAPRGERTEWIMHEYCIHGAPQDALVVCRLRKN
In short, it runs like this: as §1

Experiment [10] concerns the target T9, GST-SND1(1-203) (Arabidopsis thaliana, UniProt Q9LPI7 1-203).
T9 sequence: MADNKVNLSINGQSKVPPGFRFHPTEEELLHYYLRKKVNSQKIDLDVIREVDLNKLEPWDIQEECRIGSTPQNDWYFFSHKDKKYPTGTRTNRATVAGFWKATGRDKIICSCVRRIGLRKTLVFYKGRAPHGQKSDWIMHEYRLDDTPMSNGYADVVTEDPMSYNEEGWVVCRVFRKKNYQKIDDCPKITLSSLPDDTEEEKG
In a few lines: as §1

Experiment [11] addresses T10, GST-VND3 NAC domain (Arabidopsis thaliana, UniProt Q9FH59 12-162).
T10 sequence: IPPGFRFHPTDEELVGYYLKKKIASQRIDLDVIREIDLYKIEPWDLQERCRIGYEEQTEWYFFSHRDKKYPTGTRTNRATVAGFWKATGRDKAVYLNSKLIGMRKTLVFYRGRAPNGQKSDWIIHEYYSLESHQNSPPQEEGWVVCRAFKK
In short, it runs like this:
as §1

Experiment [12] addresses T11, GST-VND7 NAC domain (Arabidopsis thaliana, UniProt Q9C8W9 9-158).
T11 sequence: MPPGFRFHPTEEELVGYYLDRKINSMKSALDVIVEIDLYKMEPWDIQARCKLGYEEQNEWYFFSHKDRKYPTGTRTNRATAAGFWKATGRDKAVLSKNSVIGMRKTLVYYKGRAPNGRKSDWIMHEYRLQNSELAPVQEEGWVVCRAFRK
In a few lines: as §1

GST-NTL6(1-168), sequence (Q9SCK6 1-168): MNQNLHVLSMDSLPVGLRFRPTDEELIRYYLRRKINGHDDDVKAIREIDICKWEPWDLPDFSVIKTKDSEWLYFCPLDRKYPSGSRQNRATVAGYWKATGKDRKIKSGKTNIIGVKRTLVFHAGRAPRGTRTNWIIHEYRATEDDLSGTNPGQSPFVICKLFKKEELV

In the case of CTTACGTA, the binding signal in [1] amounted to 0.423 E-score; in [2], 0.161 E-score; in experiment [3] it was 0.457 E-score; in [4], 0.421 E-score; in experiment [5], 0.407 E-score; in experiment [6], 0.435 E-score. Also, the binding signal in experiment [7] came to 0.363 E-score; in experiment [8] it was 0.313 E-score; in [9], 0.219 E-score; in experiment [10], 0.405 E-score; in experiment [11], 0.43 E-score; in [12], 0.433 E-score.
Regarding CTTAAGTA, the binding signal in [1] came to 0.154 E-score; in experiment [2], 0.416 E-score; in experiment [3] it was 0.0907 E-score; in [4], 0.178 E-score; in [5] it was 0.207 E-score; in [6], 0.198 E-score. The binding signal in experiment [7] was 0.0567 E-score; in [8], 0.207 E-score; in [9], 0.264 E-score; in [10], 0.267 E-score; in experiment [11], 0.218 E-score; in experiment [12], 0.182 E-score.
Regarding GTAAGGAA, the binding signal in experiment [1] came out at 0.259 E-score; in experiment [2], 0.486 E-score; in experiment [3], 0.23 E-score; in [4] it was 0.193 E-score; in [5], 0.239 E-score; in [6] it was 0.29 E-score. Further, the binding signal in [7] is 0.268 E-score; in experiment [8], 0.271 E-score; in experiment [9], 0.392 E-score; in experiment [10], 0.35 E-score; in [11], 0.231 E-score; in experiment [12] it was 0.236 E-score.
Take ACGCAACA: the binding signal in experiment [1] turned out to be 0.473 E-score; in experiment [2] it was 0.0917 E-score; in experiment [3] it was 0.408 E-score; in [4], 0.35 E-score; in experiment [5], 0.292 E-score; in experiment [6], 0.484 E-score. The binding signal stood at 0.399 E-score in [7]; 0.4 E-score in experiment [8]; 0.0984 E-score in [9]; 0.467 E-score in [10]; 0.347 E-score in experiment [11]; 0.406 E-score in experiment [12].
Turning to AAGGTAAC, the binding signal in [1] is 0.233 E-score; in experiment [2], 0.309 E-score; in [3] it was 0.141 E-score; in experiment [4] it was 0.185 E-score; in [5], 0.142 E-score; in experiment [6], 0.285 E-score. Moreover, the binding signal in experiment [7] came to 0.151 E-score; in experiment [8], 0.232 E-score; in experiment [9] it was 0.441 E-score; in [10] it was 0.188 E-score; in experiment [11] it was 0.154 E-score; in experiment [12], 0.194 E-score.
Turning to GCAAGTAA, the binding signal in [1] is 0.339 E-score; in experiment [2] it was 0.409 E-score; in experiment [3] it was 0.211 E-score; in experiment [4] it was 0.198 E-score; in [5], 0.151 E-score; in [6], 0.415 E-score. The binding signal in experiment [7] amounted to 0.056 E-score; in [8], 0.223 E-score; in experiment [9] it was 0.264 E-score; in experiment [10], 0.352 E-score; in [11] it was 0.231 E-score; in experiment [12] it was 0.232 E-score.
Regarding GTTGAGTA, the binding signal amounted to 0.305 E-score in [1]; 0.152 E-score in [2]; 0.0635 E-score in experiment [3]; 0.0864 E-score in experiment [4]; 0.139 E-score in experiment [5]; 0.386 E-score in [6]. Besides, the binding signal in experiment [8] was 0.279 E-score; in experiment [10], 0.419 E-score; in [11] it was 0.0828 E-score; in [12], 0.108 E-score.
Consider AGTAAGTA, for which the binding signal in experiment [1] came to 0.145 E-score; in experiment [2], 0.415 E-score; in experiment [3], 0.133 E-score; in experiment [4], 0.199 E-score; in experiment [5], 0.14 E-score; in experiment [6] it was 0.184 E-score. The binding signal is 0.218 E-score in experiment [8], 0.137 E-score in experiment [10], 0.275 E-score in experiment [11] and 0.083 E-score in experiment [12].
Take GAAGGTAA: the binding signal in experiment [1] stood at 0.174 E-score; in experiment [2] it was 0.329 E-score; in experiment [3], 0.158 E-score; in experiment [4] it was 0.111 E-score; in experiment [5] it was 0.22 E-score; in experiment [6] it was 0.25 E-score. Also, the binding signal in experiment [8] is 0.255 E-score; in experiment [9], 0.463 E-score; in [10], 0.227 E-score; in experiment [11] it was 0.148 E-score; in experiment [12] it was 0.141 E-score.
Regarding GCACGAAA, the binding signal amounted to 0.401 E-score in experiment [1]; 0.0615 E-score in experiment [2]; 0.253 E-score in experiment [3]; 0.197 E-score in experiment [4]; 0.165 E-score in experiment [5]; 0.441 E-score in experiment [6]. The binding signal in experiment [7] was determined as 0.245 E-score; in experiment [8], 0.0864 E-score; in experiment [9], 0.0576 E-score; in experiment [10], 0.211 E-score; in experiment [11], 0.173 E-score; in [12], 0.145 E-score.
Regarding ACGTTTTC, the binding signal amounted to 0.382 E-score in [1]; 0.196 E-score in [2]; 0.248 E-score in [3]; 0.304 E-score in experiment [4]; 0.336 E-score in [5]; 0.401 E-score in [6]. Besides, the binding signal in [7] is 0.29 E-score; in experiment [8] it was 0.32 E-score; in experiment [9], 0.225 E-score; in [10] it was 0.322 E-score; in experiment [11], 0.303 E-score; in [12], 0.327 E-score.
Take GTTAAGTA: the binding signal in experiment [1] amounted to 0.119 E-score; in [2] it was 0.45 E-score; in experiment [3] it was 0.171 E-score; in [4], 0.0947 E-score; in experiment [5] it was 0.218 E-score; in [6] it was 0.123 E-score. Moreover, the binding signal is 0.148 E-score in [8]; 0.228 E-score in experiment [9]; 0.202 E-score in experiment [10]; 0.245 E-score in experiment [11]; 0.0716 E-score in experiment [12].
Turning to AGGGAAAA, the binding signal in experiment [1] worked out at 0.22 E-score; in experiment [2], 0.201 E-score; in [3] it was 0.131 E-score; in experiment [4], 0.111 E-score; in [5], 0.187 E-score; in experiment [6] it was 0.0865 E-score. Besides, the binding signal in experiment [7] came to 0.117 E-score; in experiment [9] it was 0.416 E-score; in experiment [10], 0.115 E-score; in [11] it was 0.0874 E-score; in experiment [12], 0.192 E-score.
With AGAAGGAA, the binding signal in [1] was 0.192 E-score; in [2], 0.417 E-score; in experiment [3] it was 0.0646 E-score; in experiment [4] it was 0.117 E-score; in experiment [5], 0.149 E-score; in experiment [6], 0.156 E-score. The binding signal stood at 0.177 E-score in experiment [8]; 0.379 E-score in [9]; 0.157 E-score in [10]; 0.0779 E-score in [11]; 0.0759 E-score in experiment [12].
